Compound activity from PubChem BioAssay.
Most compounds without a hit are left out; they make up all but 2.7% or so of the library.
IP6K1 inh = inhibitors of human IP6K1; Q92551; IP6K1 kinase, ADP-Glo luminescence, 2 h; active compounds read low; activity change, % (series mostly up to about 58 µM); 140,000 tested, 0.81% active; AID 1645851; in the data active means activity change below about -25%; further: on the % scale 0 is the no-effect control and ±100 the full control effect
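ADP-Glo luminescence measures ADP made by human IP6K1 during a 2 h RT reaction with ATP/IP6 (mix at 1.3 mM/130 uM); top library doses 57.5 and 19.1 uM final.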
KDM5B inhibitor = inhibitors of human KDM5B histone demethylase | Q9UGL1 | KDM5B demethylase, FDH-coupled NADH fluorescence (FDH is formaldehyde dehydrogenase) | Potency, µM (series often up to 57.7 µM), hits mostly inhibitors | 220,000 tested, 2.6% active | AID 1347165; further: potency means the concentration at half of the fitted maximal effect; 0% is about no effect; nearly all actives have a fitted effect of over 70% in size
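Coupled FDH/NAD⁺ fluorescence readout. KDM5BΔAP 200 nM final; compound titration, 10 min RT preincubation; substrate mix 12.5 µM H3K4me3, 25 µM 2-OG, 50 µM Fe(II), 100 µM ascorbate, 0.25 mM NAD⁺, 0.25 U/mL FDH; ΔRFU over 30 min.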
IP6K1 conf = confirmation of human IP6K1 inhibitors. shares compounds with IP6K1 inh. recombinant IP6K1 kinase, ADP-Glo luminescence, 2 h. Potency, µM (top dose mostly 49 µM), without a hit: at the highest dose activity change, negative = inhibition, usual class: inhibitors. 1,200 tested, 13% active; further: potency means the concentration at half of the fitted maximal effect; on the % scale 0 is the no-effect control and ±100 the full control effect; nearly all actives have a fitted effect of over 65% in size
* hit, by the source's call; [ ] = remark or other dose. Unless noted, the call rests on the fitted dose curve; in most records, active means well fitted inhibition curve with a large enough effect; inconclusive means small, poorly fitted or top-dose-only effect; inactive means no such curve, though single readings can be large or run the other way.

How did O=C(O)CSc1cc(NS(=O)(=O)c2ccc(Br)cc2)c2ccccc2c1O do in these assays?
IP6K1 inh: -76*; IP6K1 conf: inconclusive

What do the screens show for `Cc1noc2nc(C3CC3)cc(C(=O)NCc3ccc4c(c3)OCCO4)c12`?
KDM5B inhibitor: inactive

Results for COc1ccc(CN2CCC3(CC2)CNC(=O)c2ccccc2O3)cc1 ?
IP6K1 inh: -13; KDM5B inhibitor: inactive

What do the screens show for `Cc1ccc(/C=C/c2nc3ccccc3[nH]2)cc1`?
IP6K1 inh: -41*; KDM5B inhibitor: inconclusive; IP6K1 conf: 10µM*

How did CC(NC(=S)Nc1ccc(SC(F)F)cc1)c1ccncc1 (stereo unspecified) do in these assays?
KDM5B inhibitor: inactive

What do the screens show for `Cc1ccccc1NC(=O)CCn1nc(-c2ccccc2)c2ccccc2c1=O`?
IP6K1 inh: -25*; KDM5B inhibitor: inactive; IP6K1 conf: -10%

What do the screens show for `COCc1nc2nc(-c3ccccc3)c(-c3cccc(CO)c3)cc2n1C`?
IP6K1 inh: 13; KDM5B inhibitor: inconclusive

What do the screens show for `CN1CCN(C(=O)Nc2cccc(Cl)c2)c2cccnc21`?
IP6K1 inh: -32*; KDM5B inhibitor: inconclusive; IP6K1 conf: -9%

Results for COc1ccccc1OCC(=O)Nc1ccc2c(c1)OCCO2 ?
KDM5B inhibitor: inactive

What do the screens show for `COc1ccc(-c2nc(CSCC(=O)N3CCN(c4cc(Cl)ccc4C)CC3)c(C)o2)cc1`?
IP6K1 inh: 6; KDM5B inhibitor: inconclusive

How did Cc1cccc(OCc2cccc(C(N)=O)c2)c1 do in these assays?
KDM5B inhibitor: inactive

What do the screens show for `COc1ccc(CNC(=O)c2c(C)noc2-c2cccs2)cc1`?
IP6K1 inh: 1; KDM5B inhibitor: inconclusive

What do the screens show for `O=Cc1cccc(-c2ccc(F)cc2F)c1`?
IP6K1 inh: 3; KDM5B inhibitor: inactive

How did O=C(CCc1nnn2c1CN(C(=O)NCCc1ccccc1)CC2)N1CCCC1 do in these assays?
IP6K1 inh: 3; KDM5B inhibitor: inactive

What do the screens show for `CN1CCCC2(C1)CN(Cc1cccnc1)c1ccc(C(=O)NCC3CCCCC3)cc12` (stereo unspecified)?
IP6K1 inh: 4; KDM5B inhibitor: inactive

How did CCc1cc(CC)n(-c2nc3c(c(=O)n(CC(N)=O)c(=O)n3C)n2CC(C)C)n1 do in these assays?
KDM5B inhibitor: inactive

How did COCCCNc1nc(NCc2cccc(Cl)c2)c2cnn(C)c2n1 do in these assays?
IP6K1 inh: -32*; KDM5B inhibitor: inactive; IP6K1 conf: inconclusive

What do the screens show for `O=C(NCC1CCCCC1)C1CN(c2ccnc3ccnn23)C1`?
IP6K1 inh: -3

How did COC1CCCN(c2cc(-c3cccnc3)nc3c(C)noc23)C1 (stereo unspecified) do in these assays?
IP6K1 inh: 1; KDM5B inhibitor: inactive

What do the screens show for `COc1ccc(OC(=O)c2nc(SCc3ccc(C)cc3)ncc2Cl)cc1`?
IP6K1 inh: -28*; KDM5B inhibitor: inconclusive; IP6K1 conf: -3%

Results for COC(=O)N1CCCC(N2C(=O)c3c(c(C)nn3-c3ccccc3)C2C(C)C)C1 (stereo unspecified) ?
IP6K1 inh: 16

Results for O=S(=O)(c1ccc(-c2cc(C(F)(F)F)on2)s1)N1CCN(c2cccc(Cl)c2)CC1 ?
IP6K1 inh: -33*; KDM5B inhibitor: inactive; IP6K1 conf: 61%

How did O=C(Nc1ccc2oc(-c3ccccc3F)nc2c1)c1ccccc1Cl do in these assays?
IP6K1 inh: -49*; KDM5B inhibitor: inconclusive; IP6K1 conf: inconclusive

Results for CCCCCOc1nc2ccccc2nc1NS(=O)(=O)c1ccccc1 ?
KDM5B inhibitor: inactive

What do the screens show for `COc1ccc(-c2ccnc3nc(C4CCC4)nn23)cc1`?
IP6K1 inh: -14; KDM5B inhibitor: inactive

How did O=C(c1ccc(F)c(F)c1)N1CCC(n2cc(-c3nc(C4CC4)no3)nn2)C1 (stereo unspecified) do in these assays?
IP6K1 inh: 7; KDM5B inhibitor: inactive

What do the screens show for `OC[C@H]1C[C@@H](NCc2cccc3c2OCO3)[C@H](O)[C@@H]1O`?
IP6K1 inh: -26*; KDM5B inhibitor: inactive; IP6K1 conf: inconclusive

How did Cn1ncc2c(C(=O)NCc3cccc(Cl)c3)cc(-c3ccsc3)nc21 do in these assays?
IP6K1 inh: 5

Results for COc1cc2ccccc2cc1C(=O)Nc1ccc2oc(-c3cccc(C)c3)nc2c1 ?
IP6K1 inh: -28*; KDM5B inhibitor: inconclusive; IP6K1 conf: 25%

Results for Cc1c(C(=O)N2CCOC(CCCC(C)C)C2)cnc2cc(=O)[nH]n12 (stereo unspecified) ?
IP6K1 inh: 5; KDM5B inhibitor: inactive

What do the screens show for `COc1ccc(NS(=O)(=O)c2ccc3nc(-c4ccccc4)[nH]c3c2)cc1`?
IP6K1 inh: -31*; KDM5B inhibitor: inactive; IP6K1 conf: -17%

How did Cc1ccc(-c2cnc(CCC(=O)NCc3ccccc3F)o2)cc1C do in these assays?
KDM5B inhibitor: inactive

What do the screens show for `COc1ccc2c(ccn2CC(=O)NCCCCCC(=O)O)c1`?
KDM5B inhibitor: inactive

Results for CCN1CCCC2(Cc3ccccc3CN(C(=O)c3ccccc3)C2)C1 (stereo unspecified) ?
IP6K1 inh: -2; KDM5B inhibitor: inconclusive

What do the screens show for `Cc1cccc2c1NC(=O)C2(c1ccc(O)cc1)c1ccc(O)cc1`?
IP6K1 inh: -26*; IP6K1 conf: 1%

How did COc1ccc(Br)cc1CNC(=O)CCC(=O)N1CCSc2nc(C)cc(C)c21 do in these assays?
KDM5B inhibitor: inactive

Results for N#Cc1cc(NC(=O)C(=O)O)c(Cl)c(NC(=O)C(=O)O)c1 ?
IP6K1 inh: -35*; IP6K1 conf: -23%

Results for Cc1ccnc(Sc2nc3c(c(=O)[nH]c(=O)n3C)n2Cc2ccccc2Cl)n1 ?
KDM5B inhibitor: inactive

Results for CCCCCCn1nc(C(=O)OCC(=O)c2cc(C)n(C)c2C)c2ccccc2c1=O ?
KDM5B inhibitor: inactive

How did OCc1c[nH]c2ccccc12 do in these assays?
IP6K1 inh: -28*; IP6K1 conf: -13%[92.2 µM]

What do the screens show for `O=C(NCc1coc(-c2cccs2)n1)c1cccc(Br)c1`?
KDM5B inhibitor: inactive

How did C[C@@H]1CN(C(=O)c2ccc3c(c2)CCC3)C[C@]1(C)O do in these assays?
IP6K1 inh: 3; KDM5B inhibitor: inactive

Results for CC(=O)N1CCC(N2CCC[C@H]2c2nc(-c3ccc(N4CCC(C(N)=O)CC4)nc3)no2)CC1 ?
IP6K1 inh: 4; KDM5B inhibitor: inconclusive

Results for COc1cccc(NC(=O)CC2C(=O)OCCN2Cc2ccccc2)c1 (stereo unspecified) ?
IP6K1 inh: -48*; KDM5B inhibitor: inactive; IP6K1 conf: -2%
